# Experimental data: PubChem BioAssay (EPA / NIEHS)
# “And” between values parts separate entries of the source, which are not always exact repeats. Identical values can stand only once. The source made the active and inactive calls. The calls were made as follows: active = hit-call score of the fitted dose curve at least 0.9, where 1 is the maximum; inactive = score below 0.9.
# Read-out: Vascular cell adhesion molecule 1 (VCAM1), VCAM1 (gene 7412)
# Assay: BSK_LPS_VCAM1: BioMAP Diversity Plus: LPS Assay for Vascular cell adhesion molecule 1 (VCAM1) Biomarker Activity (AID 2283086)
# Conditions: primary human HUVEC with PBMC; actives raise or lower the signal
# Summary of the method: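 Measured by ELISA: VCAM-1 in LPS-activated HUVEC/PBMC co-cultures 24 h after treatment. Values reflect bidirectional fitting with DMSO as baseline.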
Structure (SMILES),AC50,outcome
Nc1ccc(-c2ccc(N)c(N)c2)cc1N,20 µM (active),
O=c1[nH]c(Cl)c(Cl)cc1Cl,,inactive
O=C(O)CCCc1ccc(N(CCCl)CCCl)cc1,20 µM (active) and 28.3 µM (active),
COC(C)(C)CCC[C@H](C)C/C=C/C(C)=C/C(=O)OC(C)C,27.4 µM (active),
O=P1(NCCCl)OCCCN1CCCl (stereo unspecified),,inactive
O=S(=O)(c1ccccc1)c1ccccc1,,inactive
Clc1ccc(-c2ccccc2)cc1,,inactive
Oc1cc(Cl)ccc1Cl,,inactive

# Read-out: CD40, CD40 (gene 958)
# Assay: BSK_SAg_CD40: BioMAP Diversity Plus: SAg Assay for CD40 Biomarker Activity (AID 2283088)
# Conditions: primary human HUVEC with PBMC; actives raise or lower the signal
# Summary of the method: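 Endpoint derived by fitting increases or decreases versus DMSO controls. CD40 is detected by fluorescence ELISA in a human vascular co-culture of endothelium and PBMC at 24 h.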
Structure (SMILES),outcome,AC50
Nc1ccc(-c2ccc(N)c(N)c2)cc1N,inactive,
O=c1[nH]c(Cl)c(Cl)cc1Cl,inactive,
O=C(O)CCCc1ccc(N(CCCl)CCCl)cc1,,20 µM (active)
COC(C)(C)CCC[C@H](C)C/C=C/C(C)=C/C(=O)OC(C)C,,26.8 µM (active)
O=P1(NCCCl)OCCCN1CCCl (stereo unspecified),inactive,
O=S(=O)(c1ccccc1)c1ccccc1,inactive,
Clc1ccc(-c2ccccc2)cc1,inactive,
Oc1cc(Cl)ccc1Cl,inactive,
